PubChem BioAssay (NCI)
Compounds without any hit were thinned out: in the full panel of roughly 79,000, 15% have a hit. A number with no mark means an inactive call. Calls of active or inactive are those of the source. Cut-off read from the data, not from the text of the source: active = growth inhibition above about 70%; inactive = the rest.

Test: NCI Yeast Anticancer Drug Screen. Data for the mgt1 strain (AID 153)
Details: S. cerevisiae mgt1 mutant growth inhibition, hits give high values
Experimental: Growth inhibition of yeast strains with defined genetic alterations is measured as a screen for potential anti-cancer activity. Selected strains with alterations in DNA damage repair or cell cycle control were exposed to compounds and growth inhibition was measured relative to vehicle treated controls. The strain used in this assay is mgt1

Compound	growth inhibition (at 1.2 µM) [%]	growth inhibition (at 3.7 µM) [%]	growth inhibition (at 11.0 µM) [%]	growth inhibition (at 33.0 µM) [%]	growth inhibition (at 100.0 µM)
COc1ccc2sc3cccc(NCCN(C)C)c3c(=O)c2c1	-1	-3	-4	-3	15%
COC(=O)C1=C(C)NC(C)=C(C(=O)OC)C1c1cccc(/[N+]([O-])=C/c2ccccc2)c1	1	4	13	33	96% (active)
c1ccc2c(c1)sc1cc3ccncc3cc12	-2	-3	-2	11	94% (active)
CC(CC(C)(C)[N+](C)(C)C)[N+](C)(C)C (stereo not given)	-1	1	2	1	0%
OC1CSCCCSCCSCCCSC1	-5	-6	-10	-9	-29%
CN(C)c1ccc(Sc2ccc3nc(N)nc(N)c3c2)cc1	-5	2	-4	-11	7%
c1ccc2c(c1)C(=NCCCN1CCCCCC1)c1cccn1-2	-4	-1	-1	3	97% (active)
O=C1C2CC[C@@H]3C(=O)C(Cl)(Cl)[C@@H]3CCC2C1(Cl)Cl (stereo not given in full)	-2	-1	8	-2	4%
